Several values for one entry are separate records, joined by “and”; a condition that tells them apart may be missing. Equal values may be shown once. Inconclusive results are not listed. More than one record can exist for a structure, and the calls need not agree. Activity calls are given as the source filed them. Unless noted, the call rests on the fitted dose curve; in most records, active means well fitted curve in the direction sought with a large enough effect in the repeat runs; inconclusive means weak or mixed curves; inactive means no such curve, though single readings can be large; an effect the other way counts as inactive or inconclusive.
Legend:
[1] = A CellTox Green Cytotoxicity Assay to monitor cytotoxicity in HepG2 cells - 8 hour (AID 1224890); further: nearly all actives have a fitted effect of over 45% in size
Summary of the method: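 HepG2 cells were seeded together with the CellTox Green dye at 600 cells/well, left 5 h at 37 C/5% CO2, then given compounds in DMSO. Fluorescence from dye bound to dead-cell DNA was read repeatedly over 40 h of treatment at 37 C.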

[2] = qHTS assay to identify small molecule antagonists of the estrogen receptor alpha (ER-alpha) signaling pathway using the BG1 cell line in the presence of 0.1 nM 17-beta-estradiol - cell viability counter screen (AID 1259241); further: nearly all actives have a fitted effect of over 40% in size
Summary of the method: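 Live-cell protease activity (CellTiter-Fluor fluorescence, 30 min) was read in the same wells after VM7Luc4E2 cells had been exposed to compounds with 0.1 nM 17beta-estradiol for 22 hr at 37C.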

[3] = qHTS assay to identify small molecule antagonists of the androgen receptor (AR) signaling pathway using the MDA cell line in the presence of 0.5 nM R1881 - cell viability counter screen (AID 1259242); further: nearly all actives have a fitted effect of over 45% in size
Summary of the method: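 MDA-kb2 cells (human breast carcinoma, stably carrying MMTV-luciferase reporter) were exposed to compounds with 0.5 nM R1881 (final) for 16 hr at 37C, 0% CO2; viability then read as live-cell protease fluorescence (CellTiter-Fluor, 30 min) in the same wells.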

[4] = biological target: Estrogen receptor (Homo sapiens) (UniProt P03372); assay: qHTS assay to identify small molecule antagonists of the estrogen receptor alpha (ER-alpha) signaling pathway using the BG1 cell line in the presence of 0.1 nM 17-beta-estradiol (AID 1259244); further: nearly all actives have a fitted effect of over 50% in size; further: potency means the concentration at half of the fitted maximal effect
Sequence of Estrogen receptor (Homo sapiens) (P03372 whole entry, looked up): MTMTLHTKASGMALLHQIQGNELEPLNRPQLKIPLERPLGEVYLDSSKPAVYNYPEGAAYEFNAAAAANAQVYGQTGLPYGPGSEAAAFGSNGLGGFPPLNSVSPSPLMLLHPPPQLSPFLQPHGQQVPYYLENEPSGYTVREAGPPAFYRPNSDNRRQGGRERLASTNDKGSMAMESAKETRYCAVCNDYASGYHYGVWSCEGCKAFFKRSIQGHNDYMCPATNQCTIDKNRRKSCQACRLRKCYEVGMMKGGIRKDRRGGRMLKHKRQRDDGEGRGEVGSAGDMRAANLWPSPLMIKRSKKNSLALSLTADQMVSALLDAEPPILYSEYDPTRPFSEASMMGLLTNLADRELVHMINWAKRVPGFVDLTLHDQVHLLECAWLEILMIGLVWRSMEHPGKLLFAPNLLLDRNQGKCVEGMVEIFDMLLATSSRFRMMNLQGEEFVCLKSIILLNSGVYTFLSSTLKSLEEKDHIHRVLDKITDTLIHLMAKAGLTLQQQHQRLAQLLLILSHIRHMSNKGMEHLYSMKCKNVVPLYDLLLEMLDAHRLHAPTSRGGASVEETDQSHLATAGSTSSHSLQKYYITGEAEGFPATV
Summary of the method: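 VM7Luc4E2 cells (endogenous full-length ER-alpha, stable 4xERE-luciferase) were grown 5 days in phenol red-free medium with charcoal-stripped FBS, then exposed 22 h at 37C to compounds plus 0.1 nM (final) 17beta-estradiol; ONE-Glo luminescence read-out.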

[5] = qHTS assay to identify small molecule phospholipidosis (PLD) inducers (AID 1259344; active means well fitted curve in the direction sought with a large enough effect; an effect the other way counts as inactive or inconclusive)
Summary of the method: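 HepG2 cells on collagen I, attached 4 h at 37 C, were co-treated with compound and LipidTOX Red dye for 24 h at 37 C, then fixed with paraformaldehyde plus Hoechst 33342 and imaged by high-content microscopy for phospholipid accumulation.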

[6] = qHTS assay to identify small molecule HDAC inhibitors (AID 1259364); further: top concentration of the series differs between compounds; nearly all actives have a fitted effect of over 45% in size
Summary of the method: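 Wild-type HCT-116 cells were plated overnight, exposed to compounds for 2 h at 37 °C, then given HDAC-Glo class I/II luminogenic reagent for 30 min at room temperature before luminescence was read.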

[7] = qHTS assay to identify small molecule HDAC inhibitors - cell viability counter screen (AID 1259365); further: series mostly up to about 92 µM; nearly all actives have a fitted effect of over 50% in size
Summary of the method: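 HCT-116 (wild type), 1,500 cells/well, overnight 37C/5% CO2; compound in DMSO 2hr; CellTiter-Glo 30min RT; luminescence read.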

[8] = qHTS assay to identify small molecule agonists of the sonic hedgehog signaling (Shh) pathway - cell viability counter screen (AID 1259366); further: nearly all actives have a fitted effect of over 50% in size
Summary of the method: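 CellTiter-Fluor fluorescence read-out, 1 hr at 37C, added after 23hr compound exposure. Cells: 3T3 Gli1-Luc, an NIH/3T3 clone with stably integrated Gli1-Luc reporter, plated 4hr before compound.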

[9] = qHTS assay to identify small molecule antagonists of the sonic hedgehog signaling (Shh) pathway - cell viability counter screen (AID 1259367); further: nearly all actives have a fitted effect of over 55% in size
Summary of the method: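 NIH/3T3-derived Gli1-Luc reporter cells (2,000 per well) rested 4 hr at 37 C, then received DMSO compounds plus conditioned medium. After 23 hr of treatment, CellTiter-Fluor was added for 1 hr at 37C and fluorescence read.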

[10] = qHTS assay to identify small molecule agonists of the sonic hedgehog signaling (Shh) pathway (AID 1259368; calls by dose curve; further: series mostly up to about 92 µM; nearly all actives have a fitted effect of over 15% in size)
Summary of the method: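 NIH/3T3-derived 3T3Gli1-Luc cells carrying a stably integrated Gli1 response element–firefly luciferase reporter were plated, left 4 hr at 37 C, then given compounds in DMSO for 24 hr. Luminescence was read 30 min after adding luciferase reagent.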

[11] = qHTS assay to identify small molecule antagonists of the sonic hedgehog signaling (Shh) pathway (AID 1259369; calls by dose curve; further: nearly all actives have a fitted effect of over 45% in size; further: potency means the concentration at half of the fitted maximal effect)
Summary of the method: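 NIH/3T3-derived 3T3Gli1-Luc cells with stably integrated Gli1-Luc reporter were preincubated 4hr at 37 C, then given compounds in DMSO plus Shh conditioned medium and incubated 24hr. Firefly luciferase luminescence read after 30min reagent at room temperature.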

[12] = qHTS assay to identify small molecule agonists of the androgen receptor (AR) signaling pathway in the presence of an antagonist - cell viability counter screen (AID 1259379); further: series mostly up to about 92 µM; nearly all actives have a fitted effect of over 25% in size
Summary of the method: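 MDA-kb2 human breast carcinoma cells (stable MMTV-luciferase, AR/GR responsive) were seeded 3,000 cells/well, pre-incubated 5 hr at 37C without CO2, then given 3.0uM nilutamide and compounds at 15 concentrations for 16 hr. Viability was read by CellTiter-Fluor fluorescence.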

[13] = qHTS assay to identify small molecule antagonists of the estrogen receptor beta (ER-beta) signaling pathway - cell viability counter screen (AID 1259382); further: series mostly up to about 92 µM; nearly all actives have a fitted effect of over 55% in size
Summary of the method: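 ER-beta-UAS-bla HEK293T cells (2,000/well, 2% charcoal-stripped FBS) were pre-incubated 6 hr at 37C, then given compound plus 1nM final 17-beta-estradiol for 16 hr. Viability was read in the same wells by CellTiter-Glo luminescence after 30 min at room temperature.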

[14] = biological target: Estrogen receptor (Homo sapiens) (UniProt P03372); assay: qHTS assay to identify small molecule agonists of the estrogen receptor alpha (ER-alpha) signaling pathway in the presence of an antagonist (AID 1259383; calls by dose curve; further: top concentration of the series differs between compounds; nearly all actives have a fitted effect of over 15% in size)
Summary of the method: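 VM7Luc4E2 cells (endogenous full-length ER-alpha, 4×ERE-luciferase) were precultured 5 days in phenol red-free medium with 10% charcoal-stripped FBS, given 10.0nM ICI-182,780 (final), then treated with compounds at 15 concentrations for 22hr at 37C; luminescence read with ONE-Glo.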

[15] = biological target: Androgen receptor (Homo sapiens) (UniProt P10275); assay: qHTS assay to identify small molecule antagonists of the androgen receptor (AR) signaling pathway using the MDA cell line in the presence of 0.5 nM R1881 (AID 1259243); further: nearly all actives have a fitted effect of over 50% in size; further: potency means the concentration at half of the fitted maximal effect
Sequence of Androgen receptor (Homo sapiens) (P10275 whole entry, looked up): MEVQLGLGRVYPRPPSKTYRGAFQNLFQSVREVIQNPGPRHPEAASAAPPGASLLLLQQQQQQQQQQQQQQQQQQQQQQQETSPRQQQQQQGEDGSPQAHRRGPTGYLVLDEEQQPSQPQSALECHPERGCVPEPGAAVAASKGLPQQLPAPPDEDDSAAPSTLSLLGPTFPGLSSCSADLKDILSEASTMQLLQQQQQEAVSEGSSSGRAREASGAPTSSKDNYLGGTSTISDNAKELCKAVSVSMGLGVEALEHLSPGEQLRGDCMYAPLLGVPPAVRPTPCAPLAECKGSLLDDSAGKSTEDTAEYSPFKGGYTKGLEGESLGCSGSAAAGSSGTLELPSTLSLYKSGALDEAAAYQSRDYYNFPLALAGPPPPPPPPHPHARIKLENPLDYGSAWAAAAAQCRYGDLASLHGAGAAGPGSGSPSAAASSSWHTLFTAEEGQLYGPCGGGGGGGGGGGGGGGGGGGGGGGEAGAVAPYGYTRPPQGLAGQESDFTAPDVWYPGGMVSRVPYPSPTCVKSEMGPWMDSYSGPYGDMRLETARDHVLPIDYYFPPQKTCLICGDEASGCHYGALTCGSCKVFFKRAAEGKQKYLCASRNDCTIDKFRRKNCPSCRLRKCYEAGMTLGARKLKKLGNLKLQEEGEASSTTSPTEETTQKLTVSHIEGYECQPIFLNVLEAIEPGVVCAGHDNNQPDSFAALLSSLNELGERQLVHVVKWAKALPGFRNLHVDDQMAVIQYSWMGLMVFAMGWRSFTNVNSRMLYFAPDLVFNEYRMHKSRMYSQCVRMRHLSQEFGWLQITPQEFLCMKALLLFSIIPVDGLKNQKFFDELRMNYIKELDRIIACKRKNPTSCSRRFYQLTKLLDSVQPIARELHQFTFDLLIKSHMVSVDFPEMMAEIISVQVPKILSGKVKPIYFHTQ
Summary of the method: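 MDA-kb2 human breast carcinoma cells carrying an MMTV-luciferase reporter (AR- and GR-responsive) were plated, rested 5 hr at 37C, dosed with compounds, then stimulated with 0.5 nM R1881 (final) for 16 hr; luminescence was read after ONE-Glo.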

[16] = biological target: Estrogen receptor beta (Homo sapiens) (UniProt Q92731); assay: qHTS assay to identify small molecule agonists of the estrogen receptor beta (ER-beta) signaling pathway (AID 1259377; active means well fitted activation curve with a large enough effect in the signal ratio in the repeat runs, not every such curve was filed as active; the % refers to the signal ratio; further: potency means the concentration at half of the fitted maximal effect)
Sequence of Estrogen receptor beta (Homo sapiens) (Q92731 whole entry, looked up): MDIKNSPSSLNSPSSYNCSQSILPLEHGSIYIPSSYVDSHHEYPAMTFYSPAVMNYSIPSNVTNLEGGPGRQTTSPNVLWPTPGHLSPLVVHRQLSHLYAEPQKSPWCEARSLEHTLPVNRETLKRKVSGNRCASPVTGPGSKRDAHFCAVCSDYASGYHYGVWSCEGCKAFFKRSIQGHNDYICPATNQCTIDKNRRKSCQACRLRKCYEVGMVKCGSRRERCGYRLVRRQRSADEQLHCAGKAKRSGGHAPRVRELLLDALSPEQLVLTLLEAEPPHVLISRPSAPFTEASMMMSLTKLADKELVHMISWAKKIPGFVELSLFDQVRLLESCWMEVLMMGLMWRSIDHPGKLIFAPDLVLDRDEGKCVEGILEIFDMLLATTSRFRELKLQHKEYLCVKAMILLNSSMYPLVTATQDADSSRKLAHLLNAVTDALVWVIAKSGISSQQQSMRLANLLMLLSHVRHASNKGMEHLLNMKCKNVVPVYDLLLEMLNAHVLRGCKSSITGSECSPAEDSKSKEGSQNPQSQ
Summary of the method: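 Beta-lactamase reporter readout: fluorescence of LiveBLAzer B/G FRET substrate after 2 h at room temperature, following 16 h compound treatment of ER-beta-UAS-bla HEK293T cells at 37C in 2% charcoal-stripped FBS medium.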

[17] = qHTS assay to identify small molecule agonists of the estrogen receptor beta (ER-beta) signaling pathway - cell viability counter screen (AID 1259380); further: nearly all actives have a fitted effect of over 30% in size; further: potency means the concentration at half of the fitted maximal effect
Summary of the method: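 ER-beta-UAS-bla HEK293T cells in medium with 2% charcoal-stripped FBS were preincubated 6 hr at 37C, dosed with compound in DMSO for 16 hr, then after the bla read, CellTiter-Glo was added for 30 min at room temperature; luminescence recorded.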

[18] = biological target: Androgen receptor (Homo sapiens) (UniProt P10275); assay: qHTS assay to identify small molecule agonists of the androgen receptor (AR) signaling pathway in the presence of an antagonist (AID 1259381; calls by dose curve; further: nearly all actives have a fitted effect of over 15% in size)
Summary of the method: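 MDA-kb2 human breast carcinoma cells carrying an MMTV-luciferase reporter (AR- and GR-responsive) were treated with compounds at 15 concentrations plus 3.0uM final nilutamide for 16hr at 37C without CO2; luminescence was read after ONE-Glo addition.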

[19] = qHTS assay to identify small molecule agonists or antagonists of the thyroid stimulating hormone receptor (TSHR) signaling pathway - wild type cell line counter screen (AID 1259384; calls by dose curve)
Summary of the method: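 Wild-type HEK293 cells were plated 18 h at 37 C/5% CO2, pin-dosed with compound plus Ro20-1724 medium, held 30 min at room temperature, then given cAMP-d2 and anti-cAMP-cryptate; fluorescence was read after 1 h. Fifteen concentrations, triplicate.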

[20] = biological target: Estrogen receptor beta (Homo sapiens) (UniProt Q92731); assay: qHTS assay to identify small molecule antagonists of the estrogen receptor beta (ER-beta) signaling pathway (AID 1259378; active means well fitted inhibition curve with a large enough effect in the signal ratio in the repeat runs, not every such curve was filed as active; the % refers to the signal ratio)
Summary of the method: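 ER-beta-UAS-bla HEK293T (GripTite) cells in 2% charcoal-stripped FBS medium were preincubated 6 hr at 37C, dosed with compound, then stimulated with 1 nM E2 (final) for 16 hr; beta-lactamase reporter read by B/G FRET fluorescence after 2 hr substrate loading.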

Measured: Potency

C=C(C)C1CC=C(C)CC1 (stereo not drawn)
not listed: [15] | [16] | [17] | [18] | [19] | [20]
inactive: all other assays above

CC(C)OC(=O)C(C)(C)Oc1ccc(C(=O)c2ccc(Cl)cc2)cc1
61.1 µM (active) and inactive: [4]
27.3 µM (active) and inactive: [11]
active: [15] 43.3 µM and 29.8 µM
not listed: [7] | [9] | [14] | [20]
inactive: all other assays above

Cc1ccc(C)c(O)c1C
not listed: [5] | [12] | [14] | [16] | [20]
inactive: all other assays above

C=C(C)C(=O)OCCOC(=O)C(=C)C
not listed: [5]
inactive: all other assays above

O=C(COc1ccc(Cl)cc1)N1CCN(Cc2ccc3c(c2)OCO3)CC1
active: [4] 48.6 µM and 29.8 µM | [11] 17.2 µM and 18.8 µM
not listed: [12] | [14] | [15] | [16] | [17] | [18] | [20]
inactive: all other assays above

Cc1[nH]c(=O)c(C#N)cc1-c1ccncc1
not listed: [14] | [15] | [17] | [18]
inactive: all other assays above

c1ccc2c(c1)c1cccc3ccc4cccc2c4c31
60.7 µM (active) and inactive: [16]
not listed: [5] | [12]
inactive: all other assays above

CN1C(C(=O)Nc2ccccn2)=C(O)c2ccccc2S1(=O)=O
not listed: [9] | [14] | [15] | [16] | [18] | [20]
inactive: all other assays above

CC(C(=O)O)c1cccc(C(=O)c2ccccc2)c1 (stereo not drawn)
not listed: [14] | [15] | [17] | [18]
inactive: all other assays above

O=S(=O)(O)c1ccc(O)cc1
not listed: [12] | [14] | [15] | [16] | [18] | [20]
inactive: all other assays above

COc1ccc(OC)c(C(O)CNC(=O)CN)c1 (stereo not drawn)
not listed: [12] | [14] | [15] | [16] | [17] | [18] | [20]
inactive: all other assays above

CC(=O)C1(C)CC2=C(CCCC2(C)C)CC1C (stereo not drawn)
not listed: [4] | [5] | [14] | [17]
inactive: all other assays above

CCCc1c(OCCCCc2nn[nH]n2)ccc(C(C)=O)c1O
active: [17] 68.6 µM
not listed: [9] | [14] | [15] | [16] | [18] | [20]
inactive: all other assays above

Reference: PubChem BioAssay (Tox21)
